# In PubChem BioAssay (NCATS):
# Inconclusive results are not listed. Where a call stands in place of a potency, no number is given. Activity calls are given as the source filed them. Unless noted, the call rests on the fitted dose curve; in most records, active means well fitted curve in the direction sought with a large enough effect; inconclusive means small, poorly fitted or top-dose-only effect, or another doubt; inactive means no such curve, though single readings can be large; an effect the other way counts as inactive or inconclusive.
# Test: S16 Schwann cell viability assay (CellTiter-Glo assay) (AID 624031); further: nearly all actives have a fitted effect of over 70% in size
# Details: S16 rat Schwann cells viability, 24 h; series mostly up to 57.5 µM
# How it was run: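 Following overnight culture in 10% FBS DMEM, parental S16 rat Schwann cells are dosed for 24 h at 37 °C. Viability is read as CellTiter-Glo luminescence and expressed as % activity relative to DMSO (0%) and no-cell wells.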
# Potency means the concentration at half of the fitted maximal effect.
row,Compound,Potency
1,COCC(=O)N(c1c(C)cccc1C)C(C)C(=O)OC (stereo unspecified),inactive
2,Oc1c(Br)cc(Br)cc1Br,inactive
3,CNC(=O)Oc1cccc2ccccc12,inactive
4,COP(=S)(OC)Oc1ccc(Sc2ccc(OP(=S)(OC)OC)cc2)cc1,inactive
5,C=CCOC(Cn1ccnc1)c1ccc(Cl)cc1Cl (stereo unspecified),inactive
6,COP(=O)(OC)OC=C(Cl)Cl,inactive
7,Cc1ccc(N=CN(C)C=Nc2ccc(C)cc2C)c(C)c1,inactive
8,O=c1n(Cl)c(=O)n(Cl)c(=O)n1Cl,inactive
9,N#Cc1nn(-c2c(Cl)cc(C(F)(F)F)cc2Cl)c(N)c1S(=O)C(F)(F)F (stereo unspecified),inactive
10,CCC(=O)O[C@H]1CC[C@H]2[C@@H]3CCC4=CC(=O)CC[C@]4(C)[C@H]3CC[C@]12C,inactive
11,CN(C)C(=S)SSC(=S)N(C)C,2.56 µM (active)
12,CC[n+]1c(-c2ccccc2)c2cc(N)ccc2c2ccc(N)cc21,inactive
13,CCNc1nc(Cl)nc(NCC)n1,inactive
14,CCCCCCCCC(=O)NCc1ccc(O)c(OC)c1,inactive
15,COP(=O)(OC)C(O)C(Cl)(Cl)Cl (stereo unspecified),inactive
16,C[C@H]1C(=O)O[C@@H]2CCN3CC=C(COC(=O)[C@](C)(O)[C@]1(C)O)[C@H]23,inactive

# Test: S16 Schwann cell PMP22 intronic element firefly luciferase assay (AID 624032); further: nearly all actives have a fitted effect of over 30% in size
# Details: S16 rat Schwann cells, PMP22 element FLuc, 24 h; series mostly up to 57.5 µM
# How it was run: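 Luciferase reporter of PMP22 intronic-element expression in stably transfected S16 rat Schwann cells, read by ONE-Glo luminescence after 24 h compound exposure at 37 C. Activity scaled between DMSO (0%) and positive-control PTC124; concentration-effect curves quality-classified.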
row,Compound,Potency
1,N#Cc1nn(-c2c(Cl)cc(C(F)(F)F)cc2Cl)c(N)c1S(=O)C(F)(F)F (stereo unspecified),10.2 µM (active)
2,CC[n+]1c(-c2ccccc2)c2cc(N)ccc2c2ccc(N)cc21,inactive
3,CCCCCCCCC(=O)NCc1ccc(O)c(OC)c1,inactive
4,C[C@H]1C(=O)O[C@@H]2CCN3CC=C(COC(=O)[C@](C)(O)[C@]1(C)O)[C@H]23,inactive

# Test: S16 Schwann cell PMP22 intronic element beta-lactamase assay (AID 624044; calls by dose curve; further: nearly all actives have a fitted effect of over 15% in size)
# Details: S16 rat Schwann cells, PMP22 element beta-lactamase FRET, 24 h; series mostly up to 38.3 µM
# How it was run: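 Rat S16 Schwann cells with beta-Lac driven by a PMP22 intronic element, compound-treated 24 h at 37 °C. LiveBLAzer FRET B/G read: 460 nm normalized to potassium clavulanate vs DMSO; 535 nm FRET as viability; concentration-effect curves classified.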
row,Compound,Potency
1,CNC(=O)Oc1cccc2ccccc12,inactive
2,C=CCOC(Cn1ccnc1)c1ccc(Cl)cc1Cl (stereo unspecified),inactive
3,COP(=O)(OC)OC=C(Cl)Cl,15.8 µM (active)
4,Cc1ccc(N=CN(C)C=Nc2ccc(C)cc2C)c(C)c1,inactive
5,CCCCCCCCC(=O)NCc1ccc(O)c(OC)c1,inactive
6,COP(=O)(OC)C(O)C(Cl)(Cl)Cl (stereo unspecified),inactive
